# Test results published in PubChem BioAssay AID651640 (Broad Institute, 2012).
# About 6,000 (1.7%) of roughly 350,000 compounds were called active. Another 5% or so got no clear call; they are omitted. Cut-off read from the data, not from the text of the source: active = CPE inhibition above about 20% (passing the limit was not always enough); inconclusive = no clear call, values can overlap the other calls; tested in BHK-21 cells. What follows is part of a selection rich in actives, with near analogues and random picks from the rest.
# Assay: protection of cells from dengue 2 killing – plate reader, single concentration, primary screen (AID 651640);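 note: 0% = median of neutral control wells and 100% = median of positive control wells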
# Conditions: DENV2-infected cells, cytopathic effect rescue, at 9.99 µM, hits give high values
row,SMILES,CPE inhibition
1,C[C@@H]1CN([C@H](C)CO)C(=O)c2cccc(NS(=O)(=O)c3ccc(F)cc3)c2O[C@@H]1CN(C)C(=O)Nc1ccc(F)cc1,10.9% (inactive)
2,COC(=O)C1=C(C)N(Cc2ccc(C(F)(F)F)cc2)C(=NCc2ccccc2)NC1c1ccccc1C(F)(F)F (configuration not stated),16% (inactive)
3,COc1ccccc1NC(=O)N[C@H]1C=C[C@H](CC(=O)N[C@@H](C)c2ccccc2)O[C@H]1CO,4.39% (inactive)
4,CCc1nc2c(OCCOc3ccccc3)cccn2c1N(C)C(=O)c1ccc(OC)cc1,-6.78% (inactive)
5,C[C@@H]1CN([C@H](C)CO)C(=O)c2cccc(NC(=O)Nc3ccc4c(c3)OCO4)c2O[C@H]1CN(C)S(=O)(=O)c1ccccc1,-7.78% (inactive)
6,Cc1ccc(S(=O)(=O)Nc2ccc3c(c2)C(=O)N([C@@H](C)CO)C[C@H](C)[C@@H](CN(C)Cc2ccc4c(c2)OCO4)O3)cc1,21.2% (active)
7,Cc1ccccc1S(=O)(=O)N1CC(=O)N2[C@H](CO)[C@H](c3ccc(C#CC4CC4)cc3)[C@@H]2C1,5.14% (inactive)
8,O=C(NCC[C@H]1CC[C@@H](NC(=O)c2ccncc2)[C@@H](CO)O1)Nc1ccc(Cl)cc1,3.84% (inactive)
9,C[C@H]1CN([C@@H](C)CO)C(=O)c2cc(NC(=O)C3CC3)ccc2O[C@@H]1CN(C)S(=O)(=O)c1cn(C)cn1,-4.92% (inactive)
10,O=C(NNC(=O)c1ccccc1O)c1ccccc1O,48.5% (active)
11,CC(=O)N[C@H]1CC[C@H](CCNC(=O)C2CC2)O[C@H]1CO,-5.24% (inactive)
12,COC(=O)[C@@H]1[C@@H](CO)[C@@H]2Cn3c(ccc(-c4ccccc4F)c3=O)[C@@H]2N1CC1CCOCC1,-7.38% (inactive)
13,Cc1ccc2cc(C)c(N3CCN(c4ccc(F)cc4)CC3)nc2c1,-3.88% (inactive)
14,C[C@@H]1CCCCO[C@H](CN(C)S(=O)(=O)c2cccs2)[C@@H](C)CN([C@H](C)CO)C(=O)c2cc(NC(=O)Nc3ccccc3)ccc2O1,9.31% (inactive)
15,COCC#Cc1cnc2c(c1)C(=O)N([C@H](C)CO)C[C@H](C)[C@H](CN(C)C(=O)Cc1cccnc1)O2,-4.96% (inactive)
16,Cc1ccc(C)c(CN2CCC(CNC(=O)C3CCCN(c4ncnc5c4nc4n5CCCCC4)C3)CC2)c1 (configuration not stated),3.53% (inactive)
17,COc1ccc2c(C)c(CCC(=O)NC3CC3)c(=O)oc2c1C,63.2% (active)
18,CO[C@H]1CN(C)C(=O)c2ccc(NC(=O)c3cccc(F)c3)cc2OC[C@H](C)N(CC2CC2)C[C@@H]1C,-4.07% (inactive)
19,Cc1nccn1-c1ccc(NC(=O)[C@H]2O[C@@H](n3ccc(=O)[nH]c3=O)[C@H](O)[C@@H]2O)cc1,1.75% (inactive)
20,Cc1noc(C)c1S(=O)(=O)N(C)C[C@@H]1OCCCC[C@H](C)Oc2ccc(NC(=O)CCC(F)(F)F)cc2C(=O)N([C@H](C)CO)C[C@H]1C,18.7% (inactive)
21,C[C@H]1CN([C@@H](C)CO)C(=O)Cc2cc(NC(=O)Cc3ccccc3)ccc2O[C@@H]1CN(C)Cc1ccc(Cl)c(Cl)c1,11.1% (inactive)
22,COc1cccc(-c2ccc3c(c2)O[C@H](CN(C)C(=O)C2CCOCC2)[C@H](C)CN([C@H](C)CO)S3(=O)=O)c1,-2.8% (inactive)
23,C=CCN=C1NC(c2cccc(C(F)(F)F)c2)C(C(=O)OC)=C(C)N1C (configuration not stated),2.58% (inactive)

row,SMILES,CPE inhibition
1,CN(C)CC(=O)N[C@@H]1CC[C@H](CCn2cc(C3CCCC3)nn2)O[C@H]1CO,77.7% (active)
2,O=C(C[C@@H]1CC[C@H]2[C@@H](COC[C@H](O)CN2S(=O)(=O)c2ccc(F)cc2)O1)N[C@H]1CCN(Cc2ccccc2)C1,24.2% (active)
3,COCC(=O)N1CCC2(CC1)CN(C(=O)Nc1ccccc1F)[C@@H](CO)c1c2c2ccc(OC)cc2n1C,-0.316% (inactive)
4,Cc1nn(Cc2ccccc2)c(C)c1C(=O)NCCN1C(=O)S/C(=C\c2ccc(F)cc2)C1=O,-3.31% (inactive)
5,COc1ccccc1C#Cc1ccc([C@@H]2[C@@H](CO)N(C(=O)C3CC3)[C@H]2C#N)cc1,1.77% (inactive)
6,COCC(=O)N1CC(=O)N2[C@H](C1)[C@@H](c1ccc(C#Cc3cccc(OC)c3)cc1)[C@@H]2CO,-1.66% (inactive)
7,C[C@@H]1CN([C@H](C)CO)C(=O)c2cc(C#Cc3ccccn3)cnc2O[C@H]1CN(C)CC1CCOCC1,-1.46% (inactive)
8,Cc1noc(C)c1NC(=O)N(C)C[C@H]1Oc2ccc(NS(=O)(=O)c3ccc(Cl)cc3)cc2CC(=O)N([C@H](C)CO)C[C@@H]1C,-8.56% (inactive)
9,COc1ccc(S(=O)(=O)N(C)C[C@H]2OCCCC[C@@H](C)Oc3ccc(NC(=O)NC(C)C)cc3C(=O)N([C@H](C)CO)C[C@H]2C)cc1,-2.15% (inactive)
10,COCCN(C[C@H]1[C@H](c2ccccc2)[C@@H](CO)N1C(C)=O)C(=O)c1cccnc1,-2.67% (inactive)
11,Cc1noc(C)c1NC(=O)Nc1cccc2c1O[C@H](CN(C)C(=O)Nc1c(C)noc1C)[C@@H](C)CN([C@@H](C)CO)C2=O,-1.85% (inactive)
12,C/C=C/c1cnc2c(c1)C(=O)N([C@@H](C)CO)C[C@@H](C)[C@H](CN(C)C(=O)c1cnccn1)O2,-1.7% (inactive)
13,CCS(=O)(=O)Nc1ccc2c(c1)C(=O)N(C)[C@H]1CC[C@@H](CC(=O)N3CCCCC3)O[C@H]1CO2,-4.09% (inactive)
14,COc1ccc(NC(=O)N(C)C[C@H]2OCCCC[C@H](C)Oc3ccc(NC(=O)NC4CCCCC4)cc3C(=O)N([C@@H](C)CO)C[C@@H]2C)cc1,76.4% (active)
15,C[C@@H]1CN([C@H](C)CO)C(=O)c2cc(NC(=O)c3ccccc3)ccc2O[C@@H](C)CCCCO[C@H]1CN(C)S(=O)(=O)c1ccccc1,-7.35% (inactive)
16,COc1ccc(S(=O)(=O)N(C)C[C@H]2OCCCC[C@H](C)Oc3ccc(NS(=O)(=O)c4c(C)noc4C)cc3C(=O)N([C@@H](C)CO)C[C@@H]2C)cc1,-3.17% (inactive)
17,O=C(C[C@H]1C=C[C@@H](NC(=O)Nc2cc(F)ccc2F)[C@@H](CO)O1)NCc1ccc2c(c1)OCO2,3.1% (inactive)
18,CC(=O)N(C)C[C@H]1Oc2ncc(C#CC3(O)CCCC3)cc2C(=O)N([C@@H](C)CO)C[C@@H]1C,-10.8% (inactive)
19,Cc1cccc(-c2ccc([C@@H]3[C@@H](CO)N4CCCCN(S(=O)(=O)c5cccs5)C[C@H]34)cc2)c1,32.7% (active)
20,C[C@H](CO)N1C[C@H](C)[C@H](CN(C)C(=O)Nc2ccc(F)cc2)Oc2c(NC(=O)c3cnccn3)cccc2C1=O,29.3% (active)
21,CCOc1ncccc1C(=O)Nc1ccc(S(=O)(=O)Nc2nc(C)cc(C)n2)cc1,-5.45% (inactive)
22,COCCNC(=O)[C@H]1[C@H](CO)[C@H]2Cn3c(ccc(-c4ccccc4F)c3=O)[C@H]2N1C(=O)C1CCC1,-1.96% (inactive)
23,CCCC#Cc1ccc([C@H]2[C@H]3CN(Cc4cncnc4)CCCCN3[C@H]2CO)cc1,-10.9% (inactive)

row,SMILES,CPE inhibition
1,COCc1cn(CC[C@@H]2CC[C@@H](NC(=O)Nc3ccc(C(F)(F)F)cc3)[C@H](CO)O2)nn1,2.57% (inactive)
2,COCC(=O)N[C@@H]1C[C@@H]2O[C@@H](CO)CC[C@@H]2O[C@@H]1CCc1ccc(-c2ccccc2)cc1,14.8% (inactive)
3,C/C=C/c1ccc([C@@H]2[C@@H](CO)N(C(=O)c3ccccc3)C23CN(C(C)=O)C3)cc1,70.8% (active)
4,CCCN1C[C@@H](C)[C@@H](OC)CN(C)C(=O)c2ccc(NC(=O)CC(F)(F)F)cc2OC[C@H]1C,1.09% (inactive)
5,CO[C@H]1CN(C)C(=O)c2cc(NS(=O)(=O)CC(F)(F)F)ccc2OC[C@@H](C)N(C(=O)c2ccc3c(c2)OCO3)C[C@@H]1C,15.3% (inactive)
6,C[C@H]1CN([C@@H](C)CO)C(=O)c2cccc(NC(=O)Nc3ccccc3)c2O[C@@H]1CN(C)C(=O)Nc1cccc2ccccc12,13.2% (inactive)
7,CN(C)CC(=O)N1[C@@H](CO)[C@H](c2ccccc2)C12CN(C(=O)c1cccc(F)c1)C2,49.2% (active)
8,COc1ccc(S(=O)(=O)Nc2ccc3c(c2)CC(=O)N([C@H](C)CO)C[C@@H](C)[C@H](CN(C)S(=O)(=O)c2c(C)noc2C)O3)cc1,-6.33% (inactive)
9,O=C(CN1CCc2cc3c(cc2C1)OCCCO3)Nc1ccccc1,28.1% (active)
10,CO[C@H](CN(C)S(=O)(=O)c1ccc(C)cc1)[C@@H](C)CN(Cc1ccccc1Cl)[C@@H](C)CO,-6.58% (inactive)
11,C[C@H]1CN([C@@H](C)CO)C(=O)Cc2cc(NC(=O)Nc3ccc(F)cc3)ccc2O[C@H]1CN(C)S(=O)(=O)c1ccccc1,1.86% (inactive)
12,CCC(=O)Nc1ccc2c(c1)C(=O)N(C)[C@@H]1CC[C@H](CC(=O)NCc3ccccc3)O[C@H]1CO2,-3.19% (inactive)
13,Cc1noc(C)c1S(=O)(=O)Nc1ccc2c(c1)C(=O)N([C@H](C)CO)C[C@H](C)[C@H](CN(C)S(C)(=O)=O)OCCCC[C@H](C)O2,-2.38% (inactive)
14,O=C(Nc1ccc(CN2CCOCC2)cc1)c1cc(Cl)ccc1Cl,0.583% (inactive)
15,COCC#Cc1ccc([C@@H]2[C@@H](CO)N3C(=O)CN(C(=O)C4CCCC4)C[C@@H]23)cc1,-7.7% (inactive)
16,COc1cc([C@H](Cc2ccccc2)NC(C)=O)oc(=O)c1,23.5% (active)
17,N#C[C@H]1[C@H](c2ccccc2)[C@@H](CO)N1C(=O)c1cccnc1,-0.249% (inactive)
18,COCC(=O)N(C)C[C@@H]1Oc2cc(C#Cc3cccnc3)ccc2S(=O)(=O)N([C@H](C)CO)C[C@H]1C,0.786% (inactive)
19,COc1ccc(OC)c(NC(=O)N[C@H](Cc2ccccc2)C(=O)NN)c1,-9.79% (inactive)
20,COc1ccc(CC(=O)Nc2nc(-c3ccc(F)c(F)c3)cs2)cc1OC,-4.33% (inactive)
21,COc1ccc2c3c([nH]c2c1)[C@H](CO)N(Cc1cccc(F)c1)CC31CCN(Cc2ccccn2)CC1,5.05% (inactive)
